The panel holds about 83,000 compounds, 20% with a hit somewhere; the sample as a whole holds those more often.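 Single-dose data. Exposure time 48 hours. Values below 10 considered active.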 A number with no mark means an inactive call. The source made the active and inactive calls.

Our source for the growth values is PubChem BioAssay (NCI).

Some test systems named below: HCT-15 colon; HT29 colon; SNB-75 CNS; SNB-19 CNS; U251 CNS; PC-3 prostate; SK-MEL-5 melanoma; UACC-62 melanoma; LOX IMVI melanoma; SK-MEL-28 melanoma; SK-MEL-2 melanoma; EKVX NSCLC; SN12C renal; UO-31 renal; TK-10 renal; ACHN renal; CAKI-1 renal; CCRF-CEM leukemia; MOLT-4 leukemia.
Assay in all cases: NCI-60 one-dose screen, 48 h (100 = growth as untreated, 0 = no growth, -100 = all killed)
What all share (details): 10 µM unless noted

`CCC(=O)Oc1ccc(/C(=C(\C)c2ccccc2)c2ccc(OCCN3CCCCC3)cc2)cc1`: the growth in the test on HCT-15 colon was 58.6%; with HT29 colon, 8.78% (active); in the test on SNB-75 CNS it was 96.5%; with SNB-19 CNS, 85%; with U251 CNS, 68.4%; with PC-3 prostate it was 72.8%. Also, the growth in the test with SK-MEL-5 melanoma was 82.5%; in the test with UACC-62 melanoma it was 88.5%; with LOX IMVI melanoma it was 81%; in the test with SK-MEL-28 melanoma, 71.2%; in the test with SK-MEL-2 melanoma it was 92.1%; with EKVX NSCLC, 87.1%. Also, the growth in the test on SN12C renal was 79.7%; in the test with UO-31 renal, 64.3%; with TK-10 renal, 84.2%; with ACHN renal, 102%; in the test with CAKI-1 renal, 87.8%; with CCRF-CEM leukemia, 84.9%. Moreover, the growth in the test with MOLT-4 leukemia is 60.8%.

On to `CCc1ccc(-c2cn3ccnc3c(-c3ccc4ncn(Cc5ccccc5)c4c3)n2)cc1`, for which the growth in the test on HCT-15 colon is 25.3%; in the test with HT29 colon, 31.2%; in the test on SNB-75 CNS, 70.7%; with SNB-19 CNS, 79.1%; in the test on U251 CNS, 53.9%; in the test on PC-3 prostate it was 49.6%. Moreover, the growth with SK-MEL-5 melanoma was 52.1%; in the test with UACC-62 melanoma, 75.1%; with LOX IMVI melanoma it was 49.8%; in the test with SK-MEL-28 melanoma, 80.9%; in the test on SK-MEL-2 melanoma, 85.2%; in the test with EKVX NSCLC it was 60.3%. Further, the growth is 77.5% in the test with SN12C renal; 42.2% with UO-31 renal; 84.5% in the test on TK-10 renal; 55.3% in the test with ACHN renal; 52.1% in the test with CAKI-1 renal; 50.3% with CCRF-CEM leukemia. For the same compound, in the test with MOLT-4 leukemia, the growth is 45.8%.

As for `O=C(Nc1cccc(C(=O)N2CCc3ccc(Cl)cc32)c1)c1ccco1`, the growth was 24.2% with HCT-15 colon; 15.9% with HT29 colon; 0.916% (active) in the test on SNB-75 CNS; 37.6% in the test on SNB-19 CNS; 36.7% with U251 CNS; 69.7% with PC-3 prostate. For the same compound, the growth in the test with SK-MEL-5 melanoma was 24.3%; in the test on UACC-62 melanoma, 36.3%; in the test on LOX IMVI melanoma, 35.9%; with SK-MEL-28 melanoma, 59.9%; in the test with SK-MEL-2 melanoma it was 25.8%; with EKVX NSCLC, 54.1%. In addition, the growth was 49.6% with SN12C renal; 45.1% in the test on UO-31 renal; 77.6% in the test on TK-10 renal; 48.2% with ACHN renal; 29.6% with CAKI-1 renal; 29.4% in the test with CCRF-CEM leukemia. In addition, the growth in the test on MOLT-4 leukemia was 30.1%.

In the case of `CCN(Cc1ccccc1)c1ccc(C=O)cc1`, the growth in the test with HCT-15 colon is 91%; in the test on HT29 colon, 107%; with SNB-75 CNS it was 82.1%; with SNB-19 CNS it was 99.2%; with U251 CNS, 92%; in the test with PC-3 prostate it was 75.3%. In addition, the growth with SK-MEL-5 melanoma was 98.9%; in the test on UACC-62 melanoma it was 85.2%; with LOX IMVI melanoma it was 91%; with SK-MEL-28 melanoma, 115%; with SK-MEL-2 melanoma it was 98.3%; in the test on EKVX NSCLC, 106%. For the same compound, the growth is 96.7% in the test with SN12C renal; 74.6% in the test on UO-31 renal; 64.2% in the test with TK-10 renal; 91.9% in the test on ACHN renal; 88% with CAKI-1 renal; 45.5% in the test on CCRF-CEM leukemia. The growth in the test on MOLT-4 leukemia is 97.2%.

As to `C=C1C(=O)O[C@H]2[C@H]1CC/C(CNC(=O)/C=C/c1ccccc1)=C\CC[C@@]1(C)O[C@@H]21`, the growth in the test with HCT-15 colon is -72.7% (active); with HT29 colon it was -22.8% (active); in the test with SNB-75 CNS, 86.8%; in the test with SNB-19 CNS, 52.5%; in the test with U251 CNS it was 46.1%; in the test with PC-3 prostate, 9.48% (active). Moreover, the growth in the test with SK-MEL-5 melanoma is 40.6%; in the test with UACC-62 melanoma it was -81.6% (active); in the test on LOX IMVI melanoma, -88% (active); in the test on SK-MEL-28 melanoma, -38.1% (active); with SK-MEL-2 melanoma, 40.8%; in the test with EKVX NSCLC it was -16.2% (active). The growth with SN12C renal is -32.1% (active); with UO-31 renal, -85.2% (active); in the test on TK-10 renal, -47.1% (active); with ACHN renal it was -34.5% (active); in the test with CAKI-1 renal, -88.1% (active); in the test on CCRF-CEM leukemia it was 1.78% (active). The growth in the test on MOLT-4 leukemia was -26.4% (active).

Turning to `CCc1c(Cl)nc(N)nc1Nc1ccc(C)c(C)c1`, the growth with HCT-15 colon was 55.7%; in the test on HT29 colon, 102%; in the test on SNB-75 CNS it was 93.5%; in the test on SNB-19 CNS, 96.2%; in the test on U251 CNS, 88.1%; in the test on PC-3 prostate it was 95.8%. Moreover, the growth with SK-MEL-5 melanoma is 92.9%; with UACC-62 melanoma, 92.8%; in the test with LOX IMVI melanoma it was 85.7%; in the test on SK-MEL-28 melanoma it was 103%; with SK-MEL-2 melanoma, 99.3%; with EKVX NSCLC, 89.2%. Besides, the growth with SN12C renal is 99.9%; with UO-31 renal, 90.8%; with TK-10 renal, 103%; in the test with ACHN renal, 99.7%; in the test with CAKI-1 renal it was 86.5%; in the test with CCRF-CEM leukemia it was 100%. In the test with MOLT-4 leukemia, the growth is 94.4%.

On to `C=C1C(=O)O[C@H]2[C@H]1CC/C(C(=O)NCCCCCNC(=O)/C1=C/CC[C@@]3(C)O[C@H]3[C@H]3OC(=O)C(=C)[C@@H]3CC1)=C\CC[C@@]1(C)O[C@@H]21`, for which the growth was 95.5% in the test with HCT-15 colon; 102% with HT29 colon; 103% in the test on SNB-75 CNS; 102% in the test on SNB-19 CNS; 99.3% with U251 CNS; 91.6% in the test with PC-3 prostate. In addition, the growth with SK-MEL-5 melanoma was 100%; in the test with UACC-62 melanoma it was 97.9%; in the test with LOX IMVI melanoma, 99.9%; with SK-MEL-28 melanoma, 101%; with SK-MEL-2 melanoma, 107%; in the test with EKVX NSCLC it was 105%. Also, the growth in the test on SN12C renal is 109%; in the test on UO-31 renal it was 92.6%; with TK-10 renal, 96.5%; with ACHN renal, 102%; in the test on CAKI-1 renal it was 106%; in the test on CCRF-CEM leukemia, 105%. Moreover, in the test on MOLT-4 leukemia, the growth was 96.2%.

As to `CCCCCCNC(=O)Oc1ccc(/C(=C(\C)c2ccccc2)c2ccc(OCCN3CCCCC3)cc2)cc1`, the growth was 8.13% (active) in the test with HCT-15 colon; -6.46% (active) in the test with HT29 colon; 92.5% in the test on SNB-75 CNS; 74.6% in the test with SNB-19 CNS; 50.1% in the test with U251 CNS; 47.9% in the test with PC-3 prostate. In addition, the growth in the test with SK-MEL-5 melanoma is 71.2%; in the test on UACC-62 melanoma it was 5.21% (active); in the test on LOX IMVI melanoma, 53.9%; in the test with SK-MEL-28 melanoma, 48.8%; in the test with SK-MEL-2 melanoma, 75.3%; in the test on EKVX NSCLC, 77.7%. Further, the growth in the test on SN12C renal is 71.4%; with UO-31 renal, 39.4%; with TK-10 renal, 83.3%; with ACHN renal, 90.2%; with CAKI-1 renal it was 44.8%; in the test on CCRF-CEM leukemia it was 60.7%. In addition, the growth in the test on MOLT-4 leukemia was 43.7%.
